Laboratory results from PMC7862700, “An all-to-all approach to the identification of sequence-specific readers for epigenetic DNA modifications on cytosine”.

Tests used:
Assay in all cases: DAPPL (digital affinity profiling via proximity ligation, sequencing); 10 mM Tris-HCl pH 7.5, 50 mM NaCl, 1 mM DTT, 4% glycerol, room temperature, 30 min; GST-TFs on glutathione beads, 16-mer random dsDNA library, 0.1% formaldehyde crosslink after washing; high values mean tight binding
FEV = biological target: T1, FEV (Homo sapiens, UniProt Q99581 1-238); details: protein: recombinant; tags: N-terminal GST; dsDNA, one strand shown
T1 sequence: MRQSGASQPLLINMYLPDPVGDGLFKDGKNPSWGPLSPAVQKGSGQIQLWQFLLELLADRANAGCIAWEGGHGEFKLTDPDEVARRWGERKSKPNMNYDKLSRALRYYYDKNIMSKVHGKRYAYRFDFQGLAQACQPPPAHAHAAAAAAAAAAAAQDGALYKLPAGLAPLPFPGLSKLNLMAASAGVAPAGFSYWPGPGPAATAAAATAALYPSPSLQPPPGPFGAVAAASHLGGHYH
Outline: (§1)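 Binding signal is given per hexamer as its read frequency for a factor divided by its frequency in the tag-only sample. GST-fused human transcription factors were expressed in yeast, captured on glutathione beads, barcoded with DNA and pooled with that sample, then incubated with 200 nmole of a 16-mer random double-stranded DNA library in Tris/NaCl/DTT/glycerol buffer for 30 min at room temperature. The pools were then washed, crosslinked, proximity-ligated, amplified by PCR and sequenced on an Illumina NextSeq500.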

ETV5 = ETV5 (Homo sapiens, UniProt P41161 1-510); details: protein: recombinant; tags: N-terminal GST; dsDNA, one strand shown
Sequence of ETV5 (P41161 whole entry): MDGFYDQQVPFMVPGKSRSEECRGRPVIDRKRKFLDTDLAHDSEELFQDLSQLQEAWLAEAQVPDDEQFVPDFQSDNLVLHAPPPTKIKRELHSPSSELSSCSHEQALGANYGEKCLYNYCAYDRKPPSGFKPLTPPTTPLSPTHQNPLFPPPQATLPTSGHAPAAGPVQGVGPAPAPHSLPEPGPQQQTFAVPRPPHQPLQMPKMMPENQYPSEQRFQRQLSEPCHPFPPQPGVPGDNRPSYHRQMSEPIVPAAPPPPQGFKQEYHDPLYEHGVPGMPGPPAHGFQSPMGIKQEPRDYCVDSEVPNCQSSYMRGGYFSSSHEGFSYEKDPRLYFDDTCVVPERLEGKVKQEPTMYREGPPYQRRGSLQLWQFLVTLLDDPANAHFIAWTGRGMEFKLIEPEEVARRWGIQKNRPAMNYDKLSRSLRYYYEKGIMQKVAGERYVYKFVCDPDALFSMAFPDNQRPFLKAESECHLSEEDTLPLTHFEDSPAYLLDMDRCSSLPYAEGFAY
Outline: as §1

HSF1 = HSF1 (Homo sapiens, UniProt Q00613 1-529); details: protein: recombinant; tags: N-terminal GST; chain copies: 3; dsDNA, one strand shown
Sequence of HSF1 (Q00613 whole entry): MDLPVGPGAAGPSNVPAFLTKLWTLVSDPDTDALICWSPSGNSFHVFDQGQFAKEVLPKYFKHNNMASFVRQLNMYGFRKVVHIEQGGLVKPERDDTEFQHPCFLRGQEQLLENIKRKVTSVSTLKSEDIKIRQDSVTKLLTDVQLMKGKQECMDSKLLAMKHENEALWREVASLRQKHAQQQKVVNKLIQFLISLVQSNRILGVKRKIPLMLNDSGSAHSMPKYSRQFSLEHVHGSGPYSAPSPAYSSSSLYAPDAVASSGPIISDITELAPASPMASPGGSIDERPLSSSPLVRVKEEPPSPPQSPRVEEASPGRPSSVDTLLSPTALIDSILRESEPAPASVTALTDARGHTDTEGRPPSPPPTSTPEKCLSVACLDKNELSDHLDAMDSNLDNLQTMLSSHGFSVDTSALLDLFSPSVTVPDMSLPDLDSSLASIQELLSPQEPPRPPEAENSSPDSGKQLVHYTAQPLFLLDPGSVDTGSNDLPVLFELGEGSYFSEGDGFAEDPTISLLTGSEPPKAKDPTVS
Outline: as §1

SPIC = biological target: T2, SPIC (Homo sapiens, UniProt Q8N5J4 1-248); details: protein: recombinant; tags: N-terminal GST; dsDNA, one strand shown
T2 sequence: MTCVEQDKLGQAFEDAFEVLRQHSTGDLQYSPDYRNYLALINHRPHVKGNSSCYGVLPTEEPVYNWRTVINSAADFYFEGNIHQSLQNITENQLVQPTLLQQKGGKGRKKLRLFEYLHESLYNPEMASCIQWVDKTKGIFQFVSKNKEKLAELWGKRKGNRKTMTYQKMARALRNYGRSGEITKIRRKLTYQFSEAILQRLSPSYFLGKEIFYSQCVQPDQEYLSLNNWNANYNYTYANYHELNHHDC
Outline: as §1

ELF4 = ELF4 (Homo sapiens, UniProt Q99607 1-663); details: protein: recombinant; tags: N-terminal GST; dsDNA, one strand shown
Sequence of ELF4 (Q99607 whole entry): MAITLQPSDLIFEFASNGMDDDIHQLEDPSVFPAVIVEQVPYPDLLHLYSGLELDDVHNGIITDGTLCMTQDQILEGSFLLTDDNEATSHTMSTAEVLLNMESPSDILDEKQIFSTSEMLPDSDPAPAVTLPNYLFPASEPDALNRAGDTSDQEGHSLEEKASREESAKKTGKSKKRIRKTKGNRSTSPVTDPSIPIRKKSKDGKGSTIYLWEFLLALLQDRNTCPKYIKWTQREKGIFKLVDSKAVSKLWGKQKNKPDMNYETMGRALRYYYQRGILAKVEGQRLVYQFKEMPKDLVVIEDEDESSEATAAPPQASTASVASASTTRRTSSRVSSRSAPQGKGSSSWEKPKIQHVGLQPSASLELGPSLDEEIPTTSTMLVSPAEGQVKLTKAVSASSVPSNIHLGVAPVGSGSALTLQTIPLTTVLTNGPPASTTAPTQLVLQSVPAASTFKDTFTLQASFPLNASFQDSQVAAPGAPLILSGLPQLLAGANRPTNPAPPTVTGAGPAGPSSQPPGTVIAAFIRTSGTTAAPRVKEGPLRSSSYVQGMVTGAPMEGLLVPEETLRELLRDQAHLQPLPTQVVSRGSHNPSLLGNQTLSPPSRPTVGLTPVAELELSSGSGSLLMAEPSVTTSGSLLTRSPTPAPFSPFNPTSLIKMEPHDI
Outline: as §1

ELK4 = biological target: T3, ELK4 (Homo sapiens, UniProt P28324-2 1-405); details: protein: recombinant; tags: N-terminal GST; dsDNA, one strand shown
T3 sequence: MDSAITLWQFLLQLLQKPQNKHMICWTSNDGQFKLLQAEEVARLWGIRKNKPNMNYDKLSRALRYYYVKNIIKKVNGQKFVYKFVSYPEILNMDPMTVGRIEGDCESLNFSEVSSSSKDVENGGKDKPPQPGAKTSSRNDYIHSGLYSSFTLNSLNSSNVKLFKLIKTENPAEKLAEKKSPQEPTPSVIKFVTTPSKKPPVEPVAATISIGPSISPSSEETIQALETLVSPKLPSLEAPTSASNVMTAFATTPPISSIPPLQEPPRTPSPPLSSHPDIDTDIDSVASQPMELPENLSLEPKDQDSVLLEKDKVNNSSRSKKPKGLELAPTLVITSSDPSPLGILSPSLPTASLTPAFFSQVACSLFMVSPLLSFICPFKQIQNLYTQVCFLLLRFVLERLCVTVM
Outline: as §1

ETV2 = biological target: T4, ETV2 (Homo sapiens, UniProt O00321 1-342); details: protein: recombinant; tags: N-terminal GST; dsDNA, one strand shown
T4 sequence: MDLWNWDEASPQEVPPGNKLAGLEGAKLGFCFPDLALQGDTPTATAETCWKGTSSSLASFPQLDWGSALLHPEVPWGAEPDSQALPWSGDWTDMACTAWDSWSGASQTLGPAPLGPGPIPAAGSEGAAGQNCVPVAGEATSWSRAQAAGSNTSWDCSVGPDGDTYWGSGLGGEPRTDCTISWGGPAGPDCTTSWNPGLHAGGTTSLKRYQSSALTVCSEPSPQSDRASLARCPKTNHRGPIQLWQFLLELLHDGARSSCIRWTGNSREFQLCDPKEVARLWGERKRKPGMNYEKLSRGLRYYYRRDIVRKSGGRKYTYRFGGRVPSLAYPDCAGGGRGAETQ
Outline: as §1

ELF3 = biological target: T5, ELF3 (Homo sapiens, UniProt P78545 1-371); details: protein: recombinant; tags: N-terminal GST; dsDNA, one strand shown
T5 sequence: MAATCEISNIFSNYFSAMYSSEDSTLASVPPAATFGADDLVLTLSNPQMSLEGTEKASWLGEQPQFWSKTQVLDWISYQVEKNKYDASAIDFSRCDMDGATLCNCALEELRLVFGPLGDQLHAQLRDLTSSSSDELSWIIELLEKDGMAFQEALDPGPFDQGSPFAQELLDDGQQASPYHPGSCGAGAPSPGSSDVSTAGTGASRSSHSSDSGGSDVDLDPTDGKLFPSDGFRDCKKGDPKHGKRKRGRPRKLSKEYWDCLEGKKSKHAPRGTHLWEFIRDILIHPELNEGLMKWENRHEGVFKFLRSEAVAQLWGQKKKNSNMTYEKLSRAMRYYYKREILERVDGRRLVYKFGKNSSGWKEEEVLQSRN
Outline: as §1

CRX = CRX (Homo sapiens, UniProt O43186 1-299); details: protein: recombinant; tags: N-terminal GST; dsDNA, one strand shown
Sequence of CRX (O43186 whole entry): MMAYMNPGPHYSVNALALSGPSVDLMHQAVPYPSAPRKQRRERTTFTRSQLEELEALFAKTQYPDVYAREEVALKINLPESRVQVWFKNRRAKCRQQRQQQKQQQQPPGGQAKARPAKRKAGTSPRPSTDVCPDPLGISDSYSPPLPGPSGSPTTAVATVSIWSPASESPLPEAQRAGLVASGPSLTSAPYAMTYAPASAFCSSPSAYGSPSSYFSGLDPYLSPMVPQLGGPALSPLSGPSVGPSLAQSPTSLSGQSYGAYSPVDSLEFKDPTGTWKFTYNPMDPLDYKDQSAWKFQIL
Outline: as §1

ETV1 = ETV1 (Homo sapiens, UniProt P50549 1-477); details: protein: recombinant; tags: N-terminal GST; dsDNA, one strand shown
Sequence of ETV1 (P50549 whole entry): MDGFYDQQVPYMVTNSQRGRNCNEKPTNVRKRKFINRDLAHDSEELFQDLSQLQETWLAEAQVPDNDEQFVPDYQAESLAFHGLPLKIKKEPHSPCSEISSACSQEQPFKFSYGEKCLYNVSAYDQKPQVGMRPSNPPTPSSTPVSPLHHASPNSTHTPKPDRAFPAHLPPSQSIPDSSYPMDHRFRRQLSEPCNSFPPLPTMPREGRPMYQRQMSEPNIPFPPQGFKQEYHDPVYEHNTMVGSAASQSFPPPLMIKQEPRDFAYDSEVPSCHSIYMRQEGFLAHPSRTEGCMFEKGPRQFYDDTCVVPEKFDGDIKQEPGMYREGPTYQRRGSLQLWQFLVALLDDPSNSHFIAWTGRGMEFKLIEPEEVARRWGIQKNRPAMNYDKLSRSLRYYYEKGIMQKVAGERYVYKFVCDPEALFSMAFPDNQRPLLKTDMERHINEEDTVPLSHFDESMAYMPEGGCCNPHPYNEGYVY
Outline: as §1

## CTATGG
FEV
  binding signal: 1.15 fold enrichment (6-mer frequency, TF over GST control)
ETV5
  binding signal: 1.23 fold enrichment (6-mer frequency, TF over GST control)
HSF1
  binding signal: 1.17 fold enrichment (6-mer frequency, TF over GST control)
SPIC
  binding signal: 1.14 fold enrichment (6-mer frequency, TF over GST control)
ELF4
  binding signal: 1.15 fold enrichment (6-mer frequency, TF over GST control)
ELK4
  binding signal: 1.24 fold enrichment (6-mer frequency, TF over GST control)
ETV2
  binding signal: 1.28 fold enrichment (6-mer frequency, TF over GST control)
ELF3
  binding signal: 1.25 fold enrichment (6-mer frequency, TF over GST control)
CRX
  binding signal: 1.11 fold enrichment (6-mer frequency, TF over GST control)
ETV1
  binding signal: 1.18 fold enrichment (6-mer frequency, TF over GST control)
